Compound activity (PubChem)
This is a sample that favours compounds with a hit; in the whole collection about 2.4% have one here.
D2 PAM-1: D2 dopamine receptor (human) potentiation; P14416; potentiation, % at 10 µM; HEK293 T-REx D2, calcium flux, EC20 dopamine potentiation; AID 485347; 0.34% of 340,000 active;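 active means potentiation over 3 SD above the plate norm, cut at about 30% in these data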; further: 0% is about no effect
Target sequence (P14416 whole entry, looked up): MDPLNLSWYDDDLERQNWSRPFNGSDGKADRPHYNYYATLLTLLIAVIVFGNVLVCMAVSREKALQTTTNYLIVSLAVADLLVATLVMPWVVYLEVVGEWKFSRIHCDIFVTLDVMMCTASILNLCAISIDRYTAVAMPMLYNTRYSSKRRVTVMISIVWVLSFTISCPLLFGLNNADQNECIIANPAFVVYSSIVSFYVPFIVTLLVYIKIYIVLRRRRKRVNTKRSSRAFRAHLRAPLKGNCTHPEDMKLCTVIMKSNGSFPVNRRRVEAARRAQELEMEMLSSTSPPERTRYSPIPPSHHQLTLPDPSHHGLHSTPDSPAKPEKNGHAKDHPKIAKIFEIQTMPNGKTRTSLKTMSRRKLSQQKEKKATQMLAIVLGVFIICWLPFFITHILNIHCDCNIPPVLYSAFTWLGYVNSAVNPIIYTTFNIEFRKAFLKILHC
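Potentiation of an EC20 dopamine calcium response is measured in a force-coupled, tetracycline-inducible Hek293 Trex D2 line. Compound-only kinetic reads over 180 s flag agonists before dopamine addition.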
D2 PAM-2: human D2 receptor positive allosteric modulation; AID 624464; DiscoveRx D2 beta-arrestin cells, luminescence, 90 min; 100% = 57 uM dopamine signal; 0.23% of 360,000 active; potentiation, % (concentration not given with the values); P14416; in the data active means potentiation above about 50%; inconclusive means mostly about 30% to 49%
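PathHunter beta-arrestin assay in DiscoveRx D2 cells. Compounds were added with an EC20 of dopamine (50 nM final) for 90 min at 37 deg C. Luminescence was read 1 h after detection reagent, with 57 uM dopamine as the EC100 control.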
D2 ag-1: agonists of human D2 dopamine receptor | 0.53% of 340,000 active | AID 485358 | activation, % at 2 µM | P14416 | HEK293 T-REx D2 cells, calcium flux agonist mode;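 active means activation over 3 SD above normal in the single-dose calcium agonist read, cut at about 30% in these data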; further: 0% is about no effect
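In this primary screen, compounds producing a positive calcium signal within 180 s of addition to tetracycline-induced, force-coupled HEK293 Trex D2 cells are flagged; cells are dye-loaded with a no-wash calcium kit beforehand.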
D2 ag-2: activates the human D2 dopamine receptor | P14416 | DiscoveRx PathHunter D2 beta-arrestin, luminescence, 90 min; 100% = 57 uM dopamine signal | activation, % (concentration not given with the values) | 0.084% of 360,000 active | AID 624465; in the data active means activation above about 40%; inconclusive means between about 15% and that limit
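DiscoveRx PathHunter D2 beta-arrestin cells (2,100/well) attached overnight, then compound-stimulated 90 min at 37 C in HBSS/10 mM HEPES/0.1% Tween-20 buffer; beta-galactosidase complementation read by luminescence after 1 h at ambient temperature. Dopamine 57 uM final (EC100) as control.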
D2 antag: antagonizes the human D2 dopamine receptor; inhibition, % at 10 µM; P14416; AID 485344; HEK293 TREx D2 cells, calcium flux, dopamine EC80; 2% of 340,000 active; in the data active means inhibition above about 30%; inactive means below that, where a call was filed; further: 0% is about no effect
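In this primary screen, negative modulation is detected by tracking calcium flux after an EC80 dopamine challenge in inducible HEK293 T-REx D2 cells preexposed to test compound for 180 s.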
Starred values were filed as active, the others as inactive; ? = inconclusive; · = no result shown.

SMILES	D2 PAM-1	D2 PAM-2	D2 ag-1	D2 ag-2	D2 antag
COc1cc2c(cc1NC(=O)CN1CCN(S(=O)(=O)c3ccc(C)cc3)CC1)oc1ccccc12	-1	1	0	-1	42*
Cc1cc(=O)oc2c3c(cc(OCC(=O)NCc4ccco4)c12)OC(C)(C)CC3	-11	-11	-1	-3	14
O=C(CN(CC1CCCO1)C(=O)CNS(=O)(=O)c1ccc(F)cc1)NCc1ccc(F)cc1 (centres undefined)	5	-3	0	-1	37*
COc1ccc(OC2CCN(C(=O)Nc3ccc(C)cc3)CC2)cc1	-13	-21	1	-8	50*
Cc1cccc(OCCn2c(SCC(N)=O)nc3ccccc32)c1	1	·	-2	·	·
CCN1CCN(C2CC(=O)NC2=O)CC1 (centres undefined)	2	·	-1	·	-5
O=C(O)Cc1cn(-c2ccccc2)nc1-c1ccc(Cl)cc1	31*	-16	-1	1	-10
O=C(NCC1CCCO1)c1nnc(Cc2ccc(F)cc2)o1 (centres undefined)	-3	-4	1	-4	39*
COc1ccc(/C=C\C(=O)NCC(=O)N/N=C/c2cccc(OC)c2O)cc1	-16	-14	1	-4	-3
Nc1nonc1-c1nc2ccccc2n1Cc1cccc(Cl)c1	-5	·	1	·	·
CCCC(=O)C1=C(O)C(C(=O)OC)C(C)(C)CC1=NC(C)C (centres undefined)	5	0	0	0	33*
N#Cc1ccccc1Cn1c(=O)n(-c2ccc(F)c(Cl)c2)c(=O)c2sccc21	-8	·	·	·	·
CCOC(=O)c1c(C)n(-c2ccc(C)cc2)c2c(CC(C)=O)c(Br)c(OC)c(O)c12	3	-4	0	-1	-5
CSc1cccc(NC(=O)/C=C/c2ccc(Cl)cc2)c1	-21	-9	1	-1	70*
Cc1nc(N2CCOCC2)[nH]c(=O)c1CCC(C)C	1	14	0	-2	0
CC(=O)c1sc2c(c1C)c(=O)n(-c1ccc(Cl)cc1)c(=O)n2Cc1ccc(Cl)cc1	3	·	1	·	·
Cc1ccc(S(=O)(=O)Nc2ccc3c(c2)nc(CCN2CCCC2)n3C)cc1	-5	-28	-1	-2	39*
CCS(=O)(=O)N1CCc2cc(C(=O)NC(C)c3ccccc3)ccc21 (centres undefined)	-19	·	·	·	·
O=C(Cc1cccs1)NCc1ccncc1	3	1	-1	-5	58*
Cc1nc2sc(C)c(C)n2c(=O)c1S(=O)(=O)N1CCN(c2ccccc2F)CC1	-5	·	-1	·	·
Cc1ccc(CN2C(=O)CCC2C(=O)NCCN2CCN(c3cccc(Cl)c3)CC2)cc1 (centres undefined)	-19	-5	13	0	44*
Cc1cccc(N2CCN(CCCNC(=O)C3CCCN(c4ncnc5c4nc4n5CCCCC4)C3)CC2C)c1 (centres undefined)	0	-13	-1	-1	56*
COc1ccccc1NCc1cccn1-c1nnc(N2CCOCC2)s1	-16	·	0	·	·
CCCCOC(=O)C1[C@H]2C(=O)N(Cc3cccs3)C[C@]23C=C[C@H]1O3 (some centres undefined)	16	1	2	4	0
Cc1c(Cl)cccc1NC(=O)C(=O)NCCc1csc(-c2cccc(F)c2)n1	-1	·	0	·	·
SMILES	D2 PAM-1	D2 PAM-2	D2 ag-1	D2 ag-2	D2 antag
CC(=O)Nc1ccc(NC(=O)Nc2cccc(Cl)c2)cc1	-5	-25	0	-5	16
COc1ccc(-[n+]2c(C)cc(/C=C3\Sc4ccccc4N3C)cc2C)cc1	3	-8	55*	-5	48*
CCc1cc2ccc(OC)cc2nc1SCC(=O)NNC(C)=O	-2	-4	-3	-6	57*
Cc1ccc(CNC(=O)CCC(=O)n2ncc3cc(C)ccc32)cc1	2	-2	0	-5	47*
CCC(=O)N1CCCc2cc(S(=O)(=O)N3CCN(c4ncccn4)CC3)ccc21	4	-5	0	10	31*
Cc1cccc(NC(=O)c2oc3ccc(S(=O)(=O)N4CCC5(CC4)OCCO5)cc3c2C)c1C	6	·	0	·	·
O=C(CSc1ncnc2c1nnn2-c1ccc(F)cc1)NCC1CCCO1 (centres undefined)	7	-7	0	-3	1
O=C(NC(Cc1ccc2c(c1)OCO2)C(=O)N1CCCC1C(=O)O)c1ccccc1 (centres undefined)	9	3	-1	0	34*
CCc1ccc(-c2nc(SCC(=O)NCC3CCCO3)c(-c3ccc(C)cc3)[nH]2)cc1 (centres undefined)	-22	·	-1	·	·
CCCCN(CCCC)CCCNC(=O)c1cc(-c2ccc(Cl)s2)nc2ccccc12	-12	·	0	·	·
Cc1ccc(S(=O)(=O)n2ccc3cccnc32)cc1	-3	-8	1	-1	37*
O=C(c1cccs1)N1CCN(c2ccc(F)cc2)CC1	11	-8	1	-2	-2
CC12CN3CC(C)(CN(C1)C3c1ccc([N+](=O)[O-])o1)C2 (centres undefined)	-8	1	0	3	32*
C/C(=N/NC(=O)c1nnn(-c2nonc2N)c1-c1ccccc1)c1ccncc1	-10	-4	2	2	-2
CN(C)C(CNC(=O)c1ccc(-c2ccccc2)cc1)c1ccccc1 (centres undefined)	0	-19	0	0	31*
CCOc1ccc(-c2cc(NC(=O)c3ccccc3)c(C(=O)OC)s2)cc1	11	·	-1	·	·
CC(=O)OCCNc1nc(-c2ccccc2)nc2ccccc12	-1	0	1	-6	38*
COc1ccc(-n2cc(-c3ccccc3)c3c(N4CCOCC4)ncnc32)cc1	5	62*	0	?	-6
O=C1N=C(N2CCOCC2)S/C1=C\c1cccs1	-12	-9	-1	-1	-7
O=C(CN1CCN(c2ccccn2)CC1)Nc1cccc(C(F)(F)F)c1	-31	-10	24	2	48*
COc1ccc(C2=CC(=O)C[C@H](c3ccc(OC)cc3)C2)cc1	0	-8	·	-2	·
Cc1ccc(S(=O)(=O)c2cc3c(=O)n4ccccc4nc3n(C)c2=N)cc1C	36*	-3	0	-3	4
CCN1/C(=C/C=C/c2oc3ccc4ccccc4c3[n+]2CC)Oc2ccc3ccccc3c21	-4	0	45*	3	7
Cc1ccc(C)c(NC(=O)CSc2c3c(nc4ccc(Cl)cc24)CCCC3)c1	1	·	0	·	·
CC(C)CSc1ccccc1NC(=O)c1sc2nc(-c3ccncc3)ccc2c1N	10	·	2	·	·
Cc1cccc(Nc2nnc(-n3nc(C)cc3C)c3ccccc23)c1	-24	·	9	·	·
CCCOc1ccc(C(=O)NC(=S)NNC(=O)c2c(-c3ccccc3)noc2C)cc1	-12	-23	70*	-14	25
O=C(c1ccco1)N1CCN(CCOc2ccc(F)cc2)CC1	4	3	-2	10	-13
CCOC(=O)c1sc(/N=C/c2c(O)ccc3ccccc23)cc1C	1	-15	-1	-2	31*
